Most compounds without a hit are left out; they make up all but 1% or so of the library.
RXFP1 antag: qHTS Assay for Antagonists of the Relaxin Receptor RXFP1. Relaxin receptor 1 (Homo sapiens), Q9HBX9. HEK293-RXFP1, relaxin-stimulated cAMP HTRF, 30 min; active compounds read low. activity change, negative = inhibition, % at 57.5 µM. 0.59% of 350,000 active. AID 1259400, 2018;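 active = activity change of -60% or lower, but not beyond a set lower limit; inconclusive = change between -60% and -40%, or beyond the set limit; inactive = change above -40%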
gsp antagonist: qHTS for Antagonists of gsp, the Etiologic Mutation Responsible for Fibrous Dysplasia/McCune-Albright Syndrome: qHTS; AID 624288, 2012; Potency, µM (highest dose often 76.9 µM), usual class: inhibitors; gsp-mutant cells, cAMP HTRF, 30 min; 0.4% of 340,000 active; calls by dose curve; cell line not stated here;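 also: intracellular cAMP measured with PDE inhibitor Ro 20-1724 present during compound exposure; nearly all actives have a fitted effect of over 65% in size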
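HTRF cAMP measurement after 30 min RT detection following 30 min, 37C compound treatment alongside […] (added as 300 uM solution) in G418-selected cells seeded at 2000/well and grown 16–24 h.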
RXFP1 agonist: qHTS Assay for Agonists of the Relaxin Receptor RXFP1. Relaxin receptor 1 (Homo sapiens), Q9HBX9. HEK293T-RXFP1 cAMP TR-FRET, 30 min; response scale: percent of porcine relaxin response, buffer zero. Potency, µM (doses to about 57.5 µM), most hits filed as activators. 0.3% of 370,000 active; also: nearly all actives have a fitted effect of over 60% in size
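HEK293T cells stably expressing RXFP1 were pretreated with the PDE4 inhibitor Ro 20174, exposed to compounds for 30 min at 37C, lysed, and cAMP was read by TR-FRET. Data normalized to buffer (basal) and 29 nM porcine relaxin (100%).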
PTHR1 ag: qHTS for PTHR1 Agonists: Primary Screen | Potency, µM (doses to about 115 µM), actives largely listed as activators | HEK293 GP2 PTHR1 cells, GloSensor cAMP luminescence, 1 h | 0.075% of 410,000 active; also: nearly all actives have a fitted effect of over 55% in size
Target sequence (Q03431 whole entry, looked up): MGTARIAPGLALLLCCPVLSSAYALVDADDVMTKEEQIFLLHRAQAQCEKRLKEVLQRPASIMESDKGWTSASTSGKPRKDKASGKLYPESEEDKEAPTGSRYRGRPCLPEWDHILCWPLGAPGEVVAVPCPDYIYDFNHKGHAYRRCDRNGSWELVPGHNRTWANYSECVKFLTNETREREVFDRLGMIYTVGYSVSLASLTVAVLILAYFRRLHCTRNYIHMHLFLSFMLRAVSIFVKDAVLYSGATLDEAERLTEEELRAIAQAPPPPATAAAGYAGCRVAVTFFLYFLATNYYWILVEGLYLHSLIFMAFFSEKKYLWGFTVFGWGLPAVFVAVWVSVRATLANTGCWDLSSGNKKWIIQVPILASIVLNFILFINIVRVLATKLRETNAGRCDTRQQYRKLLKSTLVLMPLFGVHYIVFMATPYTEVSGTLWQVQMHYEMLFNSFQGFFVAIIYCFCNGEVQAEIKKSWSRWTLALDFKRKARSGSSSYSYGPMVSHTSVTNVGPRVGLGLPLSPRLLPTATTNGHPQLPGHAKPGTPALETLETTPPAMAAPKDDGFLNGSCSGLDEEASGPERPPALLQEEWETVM
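HEK-293-derived GP2 cells expressing PTHR1 and a GloSensor cAMP reporter, 3,000/well, plated overnight, given luciferin plus IBMX (each 0.5 mM as added) for 1 h at 37 °C, then compound for 1 h at 37 °C. Luminescence was read after 15 min at room temperature.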
gsp agonist: qHTS for Agonist of gsp, the Etiologic Mutation Responsible for Fibrous Dysplasia/McCune-Albright Syndrome: qHTS; AID 624287, 2012; Potency, µM (series often up to 76.9 µM), most hits filed as activators; 0.13% of 340,000 active; gsp mutant cells, cAMP HTRF, 30 min; active = well fitted activation curve with a large enough effect; inconclusive = small, poorly fitted or top-dose-only effect, or another doubt; inactive = no such curve, though single readings can be large or run the other way; cell line not stated here;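 also: phosphodiesterase inhibitor Ro 20-1724 added with compounds to block cAMP breakdown; nearly all actives have a fitted effect of over 60% in size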
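Cells stably selected in G418 were plated at 2000/well, grown 16-24 hr, then given compounds in DMSO with the PDE inhibitor […] (300 uM solution added) for 30 min at 37C; cAMP was read by HTRF.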
Numbers stand for hits; [ ] = another dose, or the depositor's remark. Unless noted, calls follow the shape of the dose curve; as a rule, active = well fitted curve in the direction sought with a large enough effect; inconclusive = small, poorly fitted or top-dose-only effect, or another doubt; inactive = no such curve, though single readings can be large; an effect the other way counts as inactive or inconclusive.

O=C(O)c1ccccc1NC(=O)c1ccccc1Nc1ccccc1 was read as RXFP1 antag inactive, gsp antagonist 32µM, RXFP1 agonist inactive, PTHR1 ag inactive and gsp agonist inactive.
For CC(C)c1ccc(NC(=O)c2snc3ccc(Cl)cc23)cc1 the results were RXFP1 antag inactive, gsp antagonist 28µM, RXFP1 agonist inactive, PTHR1 ag inactive and gsp agonist inactive.
For COc1cccc(CNS(=O)(=O)c2ccc(N3CCCCS3(=O)=O)cc2)c1 the results were RXFP1 antag inactive, RXFP1 agonist inactive and PTHR1 ag inactive.
Screening COc1ccc(N2Cc3cccc(C(=O)Nc4ccc(C(C)C)cc4)c3C2=O)cc1 returned RXFP1 antag inactive, RXFP1 agonist inactive and PTHR1 ag inactive.
Screening O=C(c1cc(COc2ccc3ncccc3c2)on1)N1CCC(O)CC1 returned RXFP1 antag inactive, gsp antagonist inactive, RXFP1 agonist inactive, PTHR1 ag inactive and gsp agonist inactive[15.4 µM].
C=CCOc1ccc(C2C(C(=O)c3ccco3)=C(O)C(=O)N2Cc2cccnc2)cc1 (centres undefined) was read as RXFP1 antag inactive, gsp antagonist inactive, RXFP1 agonist inactive, PTHR1 ag inactive and gsp agonist 28µM.
CCC(=O)N1N=C(c2ccc(Cl)cc2)CC1c1ccco1 (centres undefined) was read as RXFP1 antag -64, gsp antagonist inactive, RXFP1 agonist inactive, PTHR1 ag inactive and gsp agonist inactive[15.4 µM].
CCn1cc(C(=O)NC(C)C23CC4CC(CC(C4)C2)C3)cn1 (centres undefined) was read as RXFP1 antag inactive, gsp antagonist inactive, RXFP1 agonist inactive, PTHR1 ag inactive and gsp agonist inactive[15.4 µM].
CCCSC(=S)c1c(C)[nH]n(-c2ccccc2)c1=O was read as RXFP1 antag -70, gsp antagonist inconclusive, RXFP1 agonist inactive, PTHR1 ag inactive and gsp agonist inactive.
`CCc1ccc(CNC(=O)CCc2c(C)nn(-c3ccc(N4CCCC4)nn3)c2C)cc1` gave RXFP1 antag inactive, RXFP1 agonist inactive and PTHR1 ag inactive.
`COc1ccc(NC(=O)CSc2oc(-c3ccc(F)cc3)nc2S(=O)(=O)c2ccc(C)cc2)c(OC)c1` gave RXFP1 antag inactive, RXFP1 agonist inactive and PTHR1 ag inactive.
For CCOc1ccc(NC(=O)Cn2c3ncccc3c(=O)n2-c2ccc(CC)cc2)cc1 the results were RXFP1 antag inactive, RXFP1 agonist inactive and PTHR1 ag inactive.
`CC(=O)c1c(C)nc2nc(-c3ccccc3)nn2c1C` gave RXFP1 agonist inactive and PTHR1 ag inactive.
Screening CCC(Oc1ccc(F)cc1)C(=O)Nc1cc(-c2ccc(C)cc2)no1 (centres undefined) returned RXFP1 antag inconclusive, RXFP1 agonist inactive and PTHR1 ag inactive.
`Cc1ccc(NC(=O)CNc2ccc(Cl)c(Cl)c2)cc1S(=O)(=O)N(C)C` gave RXFP1 antag inactive, gsp antagonist 40µM, RXFP1 agonist inactive, PTHR1 ag inactive and gsp agonist inactive.
`CN1CCN(C(=O)CCC(=O)O)CC1` gave RXFP1 antag inactive, gsp antagonist inactive, RXFP1 agonist inactive, PTHR1 ag inactive and gsp agonist inconclusive.
`CC1(C)Cc2c(ccc3ccccc23)/C(=C/C(=O)N2CCCCC2)N1` gave RXFP1 antag inconclusive, gsp antagonist 35µM, RXFP1 agonist inactive, PTHR1 ag inactive and gsp agonist inactive.
`COc1cccc(CNC(=O)CCCn2c(=S)[nH]c3cc4c(cc3c2=O)OCO4)c1` gave RXFP1 antag -71, gsp antagonist inactive, RXFP1 agonist inactive, PTHR1 ag inactive and gsp agonist inconclusive.
CC[N+](CC)(CC)CC(=O)Nc1ccc(SC(F)F)cc1 was read as RXFP1 antag inactive, gsp antagonist inactive, RXFP1 agonist inactive, PTHR1 ag inactive and gsp agonist inactive[15.4 µM].
For Cc1ccc(NS(=O)(=O)c2cc(NC(=O)c3ccc4c(c3)NC(=O)CS4)ccc2C)c(C)c1 the results were RXFP1 antag -63.3, gsp antagonist inactive, RXFP1 agonist inactive, PTHR1 ag inactive and gsp agonist inactive[15.4 µM].
`CN1CCN(CC(=O)O)CC1` gave RXFP1 antag inactive, gsp antagonist inactive, RXFP1 agonist inactive, PTHR1 ag inactive and gsp agonist 20µM.
O=C(Nc1ccc(Cl)c(Cl)c1)c1cccc(S(=O)(=O)NCc2cccnc2)c1 was read as RXFP1 antag inactive, gsp antagonist 28µM, RXFP1 agonist inactive, PTHR1 ag inactive and gsp agonist inactive[15.4 µM].
COc1ccc(-n2c(SCC(=O)Nc3ccc(Br)cc3)nc(O)cc2=O)cc1 was read as RXFP1 antag -66, gsp antagonist inactive, RXFP1 agonist inactive, PTHR1 ag inactive and gsp agonist inactive[15.4 µM].
For CN(C)S(=O)(=O)Oc1ccsc1C(=O)Nc1ccccc1Cl the results were RXFP1 antag inactive, gsp antagonist 28µM, RXFP1 agonist inactive, PTHR1 ag inactive and gsp agonist inactive.
`COc1cccc(NC(=O)Nc2nc(SC(C)(C)C)ns2)c1` gave RXFP1 antag inactive, gsp antagonist 40µM, RXFP1 agonist inactive, PTHR1 ag inactive and gsp agonist inactive.
CCOc1ccc(-n2c(C)cc(/C=C3/C(=N)N4C(=NC3=O)SN=C4S(C)(=O)=O)c2C)cc1 was read as RXFP1 antag inactive, gsp antagonist 32µM, RXFP1 agonist inactive, PTHR1 ag inactive and gsp agonist inactive.
COc1cc(C2C(C#N)=C(C)NC(C)=C2C#N)cc(OC)c1OC was read as RXFP1 antag inactive, gsp antagonist inactive, RXFP1 agonist inactive, PTHR1 ag inactive and gsp agonist 8.9µM.
`Cc1ccc(NC(=S)NCc2cccn2C)cc1` gave RXFP1 antag inactive, gsp antagonist inactive, RXFP1 agonist inactive, PTHR1 ag 3.55µM and gsp agonist inactive.
`CCOC(=O)c1cc(-c2ccccc2)n(CCC(=O)Nc2ccc(C(F)(F)F)cc2)c1C` gave RXFP1 antag -67, RXFP1 agonist inactive and PTHR1 ag inactive.
For CC(=O)Nc1nc(C)c(C(C)=O)s1 the results were RXFP1 antag inactive, gsp antagonist inactive, RXFP1 agonist inactive, PTHR1 ag inactive and gsp agonist inconclusive.
`O=C(c1ccccc1)c1cc(Cl)ccc1N1C(=O)C=CC1=O` gave RXFP1 antag -63, gsp antagonist inactive, RXFP1 agonist inactive, PTHR1 ag inactive and gsp agonist inactive.
Screening CCOc1ccc(C(=O)Nc2cc(-c3ccccc3)no2)cc1 returned RXFP1 antag inactive, RXFP1 agonist inactive and PTHR1 ag inactive.
Cc1ccc(C)c(N2CCN(Cc3nnc(-c4ccc5c(c4)OCO5)o3)CC2)c1 was read as RXFP1 antag inactive, RXFP1 agonist inactive and PTHR1 ag inactive.

Assay outcomes as filed in PubChem.
